High-throughput results (PubChem BioAssay)
Only some compounds are listed: those with a hit (about 6% of all), similar ones and a draw of the others.
D1 antagonist: human D1 dopamine receptor antagonism | AID 504652 | P21728 | activity change, negative = inhibition, % at 10 µM | 3.2% of 360,000 active | HEK293 TREx D1 cells, calcium flux, dopamine EC80; active compounds read low; in the data active = activity change below about -30%
Target sequence (P21728 whole entry, looked up): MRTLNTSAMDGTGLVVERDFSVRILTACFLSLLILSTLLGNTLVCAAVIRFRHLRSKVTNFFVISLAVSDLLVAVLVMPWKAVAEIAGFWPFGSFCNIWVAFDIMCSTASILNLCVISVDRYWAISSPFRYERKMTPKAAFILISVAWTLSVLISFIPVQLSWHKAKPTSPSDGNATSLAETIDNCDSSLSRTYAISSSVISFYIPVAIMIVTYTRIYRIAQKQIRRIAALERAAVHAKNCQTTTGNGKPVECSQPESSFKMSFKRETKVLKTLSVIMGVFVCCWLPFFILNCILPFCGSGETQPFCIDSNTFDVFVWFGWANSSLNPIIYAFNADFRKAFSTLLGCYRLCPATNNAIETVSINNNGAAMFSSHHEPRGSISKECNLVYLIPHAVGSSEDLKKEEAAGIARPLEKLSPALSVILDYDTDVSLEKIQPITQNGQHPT
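Cells carrying a force-coupled, tetracycline-inducible human D1 receptor report calcium flux. Each well gets a 10 s baseline, compound with 180 s monitoring, then an EC80 dopamine stimulus with a second 180 s kinetic read.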
D1 agonist: human D1 receptor agonism; P21728; HEK293 T-REx D1 cells, calcium flux, agonist mode; activation, % at 2 µM; 1% of 360,000 active; AID 504660; in the data active = activation above about 30%
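Agonism was scored from calcium flux recorded over 180 s (1 read/s) after pintool compound addition, following a 10-cycle baseline. Cells were inducible force-coupled HEK293 TREx D1, plated overnight at 30 C and loaded with no-wash calcium dye.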
D1 PAM: potentiators of human D1 dopamine receptor; P21728; HEK293 TREx D1 cells, calcium flux, dopamine EC20 potentiation; potentiation, % at 10 µM; 0.036% of 360,000 active; AID 504651; in the data active = potentiation above about 30%
D3 antag: antagonists of human D3 dopamine receptor | P35462 | AID 652054 | D3R cells, DiscoveRx beta-arrestin luminescence, antagonist mode; active compounds read low | 2.5% of 360,000 active | max response, negative = inhibition, %; in the data active = max response below about -50%; inconclusive = no clear call, values can overlap the other calls
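Cells plated overnight at 1500 cells/well, then exposed to library compounds with dopamine controls for 90 minutes at 37 degrees C. DiscoveRx reagent added for 30–60 minutes at room temperature; luminescence read, quantitative HTS format.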
DRD3 agonist: activates the human D3 dopamine receptor; P35462; D3R DiscoveRx beta-arrestin cells, luminescence, 90 min; max activation, %; 0.58% of 410,000 active; AID 652048; in the data active = max activation above about 30%
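Cells at 1500/well, incubated overnight, then treated with pinned compounds (dopamine as control) for 90 min at 37 degrees C. DiscoveRx reagent added for 30 - 60 minutes at room temperature; luminescence read.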
Large screens that a line does not name were inactive.

COc1ccccc1OCc1cc(C(=O)N2CCCC(OCc3cccnc3)C2)no1 (stereo not drawn)	D1 antagonist -36.3
COc1ccccc1N1CCN(S(=O)(=O)c2ccccc2F)CC1	D1 antagonist -32.0
Cc1ccc2cccc(NC(=O)C(C)(C)Oc3ccc(Br)cc3)c2n1	none (no result: D3 antag)
c1ccc2c(c1)CC(N1CCCCC1)c1ccccc1N2 (stereo not drawn)	none
Cc1cccc(OCc2nc3ccccc3n2C)c1	none
CC(=O)c1cccc(NC(=O)C(C)OC(=O)/C=C/c2cccs2)c1 (stereo not drawn)	none
CCOc1ccc(CNC(=O)C2Cc3ccccc3N2C(=O)CC)cc1 (stereo not drawn)	none (no result: D3 antag)
COc1ccc(CN2CCC(C)(Oc3ccc(C(C)=O)cc3)C2)c2ccccc12 (stereo not drawn)	none (no result: D1 antagonist, D1 agonist, D1 PAM)
O=C(NCc1cccnc1)NC1(C(F)(F)F)Oc2ccccc2O1	D1 antagonist -42
Cc1ccccc1NC(NC(=O)OCCn1c([N+](=O)[O-])cnc1C)C(Cl)(Cl)Cl (stereo not drawn)	D1 antagonist -33.1, D3 antag -63.0
COc1ccccc1C(CCNS(=O)(=O)c1ccc(C)cc1)c1ccco1 (stereo not drawn)	D1 agonist 42.3
CN1C(=O)C(N=Nc2ccccc2C(=O)O)N(C)C1=S (stereo not drawn)	D1 agonist 46
O=C(NNC1=Nc2ccccc2SC1)c1cccc([N+](=O)[O-])c1	D3 antag -61
O=C(CCN1CCc2ccccc2C1)Nc1ccc(F)c(F)c1	D3 antag -102.8
COc1ccc(NC(=O)N(C)C[C@@H]2OCc3cnnn3CCCC(=O)N([C@H](C)CO)C[C@@H]2C)cc1	none (no result: D1 antagonist, D1 agonist, D1 PAM)
O=C1C=CC(=O)N1CCNc1ncc(C(F)(F)F)cc1Cl	D3 antag -112.6
O=[N+]([O-])c1ccccc1/C=N/N1CCN(Cc2ccccc2)CC1	D3 antag -67
Nc1nc(SCC(=O)Nc2ccc(Cl)c(S(=O)(=O)N3CCOCC3)c2)n[nH]1	none
O=C(NC(=S)NC1CCN(Cc2ccccc2)CC1)c1ccc(F)cc1	D3 antag inconclusive
CCN(C[C@H]1N[C@@](Cc2ccccc2)(C(=O)OC)[C@H]2C(=O)N(Cc3ccccc3)C(=O)[C@@H]12)C(=O)NC(C)C	none (no result: D1 antagonist, D1 agonist, D1 PAM)
CC1(C(=O)Nc2cccc3ccccc23)CCN1C(=O)C1(c2ccccc2)CCCC1 (stereo not drawn)	none (no result: D1 antagonist, D1 agonist, D1 PAM)
COc1cccc(C(=O)Nc2ccc(C(=O)OCc3cc(=O)n4cc(C)sc4n3)cc2)c1	none (no result: D3 antag)
CC(=O)c1ccc(N2CCN(C(=O)CN3C(=O)NC4(CCCCC4)C3=O)CC2)c(F)c1	none (no result: D1 PAM)
COc1ccc(C(CNC(=O)Cc2ccccc2Cl)N2CCCCC2)cc1 (stereo not drawn)	D3 antag -86
CCCNC(=O)N1CCCN(S(=O)(=O)c2ccc3c(ccn3CC)c2)CC1	none (no result: D3 antag)
CCCCN(C)CCn1c(=S)[nH]c2ccc(N3CCOCC3)cc2c1=O	D3 antag -65.6
COc1ccccc1NS(=O)(=O)c1cc(NC(=S)NCCN2CCOCC2)ccc1N1CCOCC1	D1 antagonist -34
COc1ccc(OCCC(=O)Nc2nccs2)cc1	none
COc1ccc2[nH]c3c(c2c1)CCN1C(=O)N([C@@H](C)C(=O)NCc2ccc(F)cc2)C(=O)[C@]31C	none
COC(=O)[C@H](Cc1ccccc1)NC(=O)N1CCN(c2ccccc2)CC1	none
Cc1c(N/C(=N/S(=O)(=O)c2ccc(Cl)cc2)c2ccccc2)c(=O)n(-c2ccccc2)n1C	D1 antagonist -62.5 (no result: D3 antag, DRD3 agonist)
O=C(NCc1ccccn1)c1ccc(NS(=O)(=O)c2cccc(Cl)c2)cc1	D3 antag -61
NNC(=O)c1ccc(COc2ccc([N+](=O)[O-])cc2)o1	none
CN(Cc1ccccc1)CC(O)COc1ccc(CNCc2ccc(Cl)s2)cc1 (stereo not drawn)	D1 antagonist -41, D1 agonist 54, D3 antag inconclusive
COc1cccc(C(=O)Nn2cnnc2)c1	DRD3 agonist 31
O=C1C(Nc2ccccc2)=CC(c2ccc(Br)cc2)N1c1ccccc1 (stereo not drawn)	none (no result: D3 antag)
O=C(COC(=O)CSc1ccc([N+](=O)[O-])cc1)NCCc1ccccc1	D1 antagonist -34
CCCCOc1ccccc1Cn1c(=O)oc2ccc(C)cc21	none
